Among all 1,200 compounds or so, about 210 (18%) were called active. A selection follows. A number with no mark means an inactive call. No stated cut-off is given here; in the data, active means inhibition above about 30%; inactive means the rest.
assay: HTRF signal interference by compounds, confirmation, artefact control for SUMOylation inhibitor project, biochemical, uHTS (AID 2069); settings: HTRF interference counterscreen, fluorescence, at 35 µM, stronger effect = higher value

Structure (SMILES)	inhibition
O=C(Nc1ccc(Br)cc1)c1ccc(N2C(=O)C3CC=C(Cl)CC3C2=O)cc1 (centres undefined)	-0.95%
Oc1ccc(/C=N/Nc2cc(N3CCCC3)nc(N3CCCC3)n2)cc1	6.25%
Cc1cc(=O)[nH]c(-n2[nH]c(C)cc2=O)n1	-1.85%
CCc1ccc(NC(=S)Nc2cccc3cnccc23)cc1	3.45%
CCCS(=O)(=O)c1c(S(=O)(=O)CCC)c2c(N)cccn2c1C(=O)c1ccc(Br)cc1	6.7%
COc1ccc(OC)c(/C=C2\S/C(=N/NC(=O)c3ccc4ccccc4c3)NC2=O)c1	8.75%
CCc1ccc(NC(=O)C(CC)Sc2nc3cc4c(cc3c(=O)n2Cc2ccco2)OCO4)cc1 (centres undefined)	6.65%
COc1cc(=O)n(C)c2c(OCC3OC(C)(C)OC3(C)C)cccc12 (centres undefined)	2.3%
Cc1cc(/C=C2\C(=O)NN(c3ccccc3)C2=O)c(C)n1-c1ccccc1O	-1.5%
Cc1[nH][nH]c(=O)c1C(c1ccc(-c2ccc(C(=O)O)cc2)o1)c1c(C)[nH][nH]c1=O	0.5%
Cc1ccc(-n2nc(C)c3c2OC(N)=C(C#N)C3c2ccc(C)o2)cc1 (centres undefined)	-11.4%
O=C1C=C(NCc2ccccc2)c2ccccc2C1=O	-1.95%
Cc1c(C(=O)c2ccc(F)cc2F)c2ccccn2c1CCC#N	17.8%
CCCCOc1ccc(/C=C/C(=O)Nc2ccc(C(N)=O)cc2)cc1	10.9%
COc1cccc(Cn2cccc(NC(=O)Nc3ccccc3C)c2=O)c1	0%
Oc1cccc(C=NCc2ccccc2)c1O	-0.8%
COCCNC(=O)CCC1CCN(Cc2ccc(-c3ccccc3)cc2)CC1	65.5% (active)
Cc1cc(=O)n2[nH]c(N)c(N=Nc3ccccc3F)c2n1	-14.7%
CCOc1ccc(N2CC(C(=O)NCc3ccc(F)cc3)CC2=O)cc1 (centres undefined)	34.9% (active)
O=C(NC1(O)C(=O)c2ccccc2C1=O)c1c(Cl)cccc1Cl	50.4% (active)
COc1cc(/C=C2\C(=O)N(c3ccc(S(N)(=O)=O)cc3)N=C2C)ccc1OC(=O)c1ccco1	19.1%
COc1ccc(Cn2c(C)c(C)c(C#N)c2NC(=O)Nc2ccc(F)cc2)cc1	1.75%
O=C(NCCc1csc(-c2ccccc2)n1)c1c(F)cccc1Cl	-9.35%
S=c1[nH]nc(-c2ccncc2)n1/N=C/c1cn(-c2ccccc2)nc1-c1ccc(Cl)cc1	-1.35%
